Measurements published in the supplement of paper PMC10646978.
± gives the standard deviation.

test system: RAW-Dual (murine macrophage reporter line); test: IRF reporter (Lucia luciferase) activity fold change vs agonist alone; higher = enhanced IRF activity; conditions: modulator concentration 10 µM; agonist: MPLA […]
Method in brief: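 RAW-Dual murine macrophage reporter cells were plated at 50 000 per well in 384-well plates, pin-transferred compound to 10 μM final, and pre-incubated for 1 hour at 37 °C before a PRR agonist was added and the cells incubated overnight. NF-κB activity was read from supernatant SEAP with QUANTI-Blue at 620 nm absorbance, and IRF activity from Lucia luciferase with QUANTI-Luc by luminescence. Each signal was expressed as fold change by dividing by the mean agonist-only control on the same plate. Two replicate plates were averaged, with errors obtained by propagation.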

Structure (SMILES)	IRF reporter
COc1ccc(C2Oc3cc(OC)cc(OC)c3CC2O)cc1 (stereo not given)	1.04 ± 0.1
O=S1(=O)N=C(SCc2ccccc2)Nc2ccc(Cl)cc21	1.11 ± 0.3
COc1ccc(Cl)cc1C(=O)N1CCC(S(=O)(=O)c2nncn2C)CC1	1.11 ± 0.29
Cc1nccn1CC1CCc2c(c3ccccc3n2C)C1=O.Cl.O.O (stereo not given)	1.01 ± 0.15
O=C(Nc1cc(C(F)(F)F)cc(C(F)(F)F)c1)c1cc2ccccc2o1	1.03 ± 0.29
CN(C)C(CNC(=O)NCc1ccc(Cl)cc1)c1ccc2c(c1)CCO2 (stereo not given)	1.4 ± 0.14
COc1c(Cl)ccc(Cl)c1C(=O)NCc1ccccc1	1.33 ± 0.25
CC(C)N(C)CCOC(=O)C(C)(c1ccccc1)c1ccccc1	0.965 ± 0.17
COCC(C)(CNS(=O)(=O)c1ccccc1Br)OC (stereo not given)	1.06 ± 0.18
CC(=O)c1ccc(NC(=O)CSc2ccc(-c3ccc4c(c3)OCO4)nn2)cc1	1.03 ± 0.11
COc1ccc(CCN(C)CCCC(C#N)(c2ccc(OC)c(OC)c2)C(C)C)cc1OC.Cl (stereo not given)	1.27 ± 0.12

test system: RAW-Dual (murine macrophage reporter line); test: viability score (confluency relative to resting cells, overnight) (fraction); higher = more viable, active = viable (0.7 or more); conditions: modulator concentration 10 µM
Method in brief: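 Confluency was the readout: RAW-Dual macrophages were imaged with IncuCyte after an overnight exposure to compound at 10 μM final. IncuCyte software produced two masks over all imaged wells. The viability score expresses confluency against resting cells, and both masks had to exceed 70% of resting cells for a compound to meet the cutoff.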

Structure (SMILES)	viability score
COCCCNC(=O)C1CCCN(c2ccc(Sc3ccc(Br)cc3)nn2)C1 (stereo not given)	0.993 (active)
O=C(c1ccc(F)cc1)N(C1CCCCC1)C1CCCCC1	1.02 (active)
CCCc1nc2c(C)cc(-c3nc4ccccc4n3C)cc2n1Cc1ccc(-c2ccccc2C(=O)O)cc1	0.993 (active)
Cc1ccc(NC(=O)C(C#N)=Cc2ccc(-c3cccc([N+](=O)[O-])c3)o2)cc1	1.01 (active)
COc1ccc(N(CC(=O)Nc2ccccc2C(F)(F)F)S(C)(=O)=O)cc1	0.992 (active)
COc1ccccc1S(=O)(=O)N1CC(Oc2nc3c(C(F)(F)F)cccc3s2)C1	1 (active)
COC(=O)C1=C(C)NC(C)=C(C(=O)OCC(C)C)C1c1ccccc1[N+](=O)[O-] (stereo not given)	0.923 (active)
Fc1ccc(Nc2nc(NN=Cc3ccccc3F)nc(N3CCCCC3)n2)cc1	1.01 (active)
COc1ccc(S(=O)(=O)Nc2ccc(Oc3ccccc3)cc2)cc1	1.01 (active)
Br.CN(C)CCCC1(c2ccc(F)cc2)OCc2cc(C#N)ccc21 (stereo not given)	0.979 (active)
COc1cccc(N2C(=O)CN(Cc3ccccc3)C3CS(=O)(=O)CC32)c1 (stereo not given)	0.832 (active)
O=C(O)CC(C(=O)O)N1C(=O)C(=C2C(=O)Nc3ccc(Br)cc32)SC1=S (stereo not given)	0.995 (active)
c1ccc(CNc2nc(N3CCOCC3)nc(N3CCOCC3)n2)cc1	0.991 (active)
Cc1nnc(NC(=O)c2cccc([N+](=O)[O-])c2)s1	1 (active)
COc1ccc(N(CC(=O)N2CCc3ccccc3C2)S(C)(=O)=O)c(OC)c1	1.01 (active)
O=C(Nc1cccnc1)c1ccc(OC2CCOCC2)nc1	0.99 (active)
CC[C@H](C)C(=O)O[C@H]1C[C@@H](C)C=C2C=C[C@H](C)[C@H](CC[C@@H]3C[C@@H](O)CC(=O)O3)[C@H]21	0.238 (inactive)
Cc1c(C)n2c3c(=O)n(CC=Cc4ccccc4)c(=O)n(C)c3nc2n1CCOCCO	0.955 (active)
O=C(Nc1ncc(S(=O)(=O)c2ccc([N+](=O)[O-])cc2)s1)c1cccs1	1.01 (active)
CN1c2ccccc2-c2ccccc2C12C=Cc1cc([N+](=O)[O-])ccc1O2 (stereo not given)	0.999 (active)

Structure (SMILES)	viability score
CCn1cc(C(=O)O)c(=O)c2cc(F)c(N3CCN(C)CC3)cc21.CS(=O)(=O)O.O.O	0.991 (active)
Cc1cc(OCC(O)Cn2cnc3ccccc32)ccc1Cl (stereo not given)	0.906 (active)
CCN(CC)C(=O)N1CCN(C)CC1 [Prestw-284]	0.99 (active)
Cc1cnc2c(c1SCC(=O)N1CCc3ccccc31)c(=O)n(C)c(=O)n2C	1.01 (active)
Cc1c(C)c2c(c(C)c1O)CCC(C)(CCCC(C)CCCC(C)CCCC(C)C)O2 (stereo not given)	0.987 (active)
COc1cc2nc(N(C)CCCNC(=O)C3CCCO3)nc(N)c2cc1OC (stereo not given) [Prestw-322]	0.996 (active)
Cc1cc(C)nc(Nc2ncc(O)n2-c2ccc(F)cc2)n1	0.991 (active)
Cc1cc(OCC(=O)NN=Cc2ccc(O)c([N+](=O)[O-])c2)ccc1Cl	0.998 (active)
COc1ccc(C2Oc3cc(OC)cc(OC)c3CC2O)cc1 (stereo not given)	1.01 (active)
O=S1(=O)N=C(SCc2ccccc2)Nc2ccc(Cl)cc21	1.02 (active)
COc1ccc(Cl)cc1C(=O)N1CCC(S(=O)(=O)c2nncn2C)CC1	0.994 (active)
Cc1nccn1CC1CCc2c(c3ccccc3n2C)C1=O.Cl.O.O (stereo not given)	0.284 (inactive)
O=C(Nc1cc(C(F)(F)F)cc(C(F)(F)F)c1)c1cc2ccccc2o1	1.01 (active)
CN(C)C(CNC(=O)NCc1ccc(Cl)cc1)c1ccc2c(c1)CCO2 (stereo not given)	1 (active)
COc1c(Cl)ccc(Cl)c1C(=O)NCc1ccccc1	1 (active)
CC(C)N(C)CCOC(=O)C(C)(c1ccccc1)c1ccccc1	0.322 (inactive)
COCC(C)(CNS(=O)(=O)c1ccccc1Br)OC (stereo not given)	0.993 (active)
CC(=O)c1ccc(NC(=O)CSc2ccc(-c3ccc4c(c3)OCO4)nn2)cc1	0.99 (active)
COc1ccc(CCN(C)CCCC(C#N)(c2ccc(OC)c(OC)c2)C(C)C)cc1OC.Cl (stereo not given)	0.977 (active)
